This is part of a sample that, as a whole, favours compounds with a hit. Of some 79,000 tested, about 15% had one in any assay. Active and inactive are the calls of the source. Rule as the data show it: active = growth inhibition above about 70%; inactive = the rest.
Key:
[1] = NCI Yeast Anticancer Drug Screen. Data for the rad52 strain (AID 147);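 also: 0% = growth of vehicle-treated control cultures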; conditions: S. cerevisiae rad52 mutant growth inhibition, hits give high values
In short: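 Genetically altered yeast (DNA damage repair defect) treated with compound; inhibition calculated relative to vehicle.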

[2] = NCI Yeast Anticancer Drug Screen. Data for the wt1 strain (AID 149);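 also: 0% = growth of vehicle-treated wt1 cultures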; conditions: S. cerevisiae wt1 strain (SPY 50644) growth inhibition, hits give high values
In short: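 wt1 strain grown with compound or vehicle; inhibition taken from the growth difference.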

[3] = NCI Yeast Anticancer Drug Screen. Data for the rad50EPP+ strain (AID 151);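 also: 0% = growth of vehicle-treated control cultures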; conditions: S. cerevisiae rad50 mutant strain, hits give high values
In short: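 Strain rad50EPP+; compound exposure; % growth inhibition vs vehicle.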

[4] = NCI Yeast Anticancer Drug Screen. Data for the rad50 strain (AID 155);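 also: 0% = growth of vehicle-only cultures of the same strain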; conditions: S. cerevisiae rad50 strain growth inhibition, hits give high values
In short: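 DNA repair mutant yeast, compound exposure, growth read-out; inhibition is taken relative to vehicle.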

[5] = NCI Yeast Anticancer Drug Screen. Data for the mec2-1 strain (AID 157); conditions: S. cerevisiae mec2-1 strain, hits give high values
In short: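 Cells of the genetically defined mec2-1 yeast strain are incubated with test compound. Inhibition of growth is calculated against vehicle-treated controls.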

[6] = NCI Yeast Anticancer Drug Screen. Data for the sgs1 mgt1 strain (AID 161);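 also: 0% = growth of cultures given vehicle only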; conditions: S. cerevisiae sgs1 mgt1 strain, hits give high values
In short: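 Inhibition of yeast growth, normalised to vehicle-treated controls, is reported for a strain bearing genetic alterations in DNA damage repair.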

[7] = NCI Yeast Anticancer Drug Screen. Data for the CLN2oe strain (AID 163);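 also: 0% = growth of vehicle-only control cultures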; conditions: S. cerevisiae CLN2oe strain, hits give high values
In short: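 Strain altered in cell-cycle control, incubated with compound; growth compared to solvent-treated controls.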

[8] = NCI Yeast Anticancer Drug Screen. Data for the cln2 rad14 strain (AID 165);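 also: 0% = growth equal to vehicle treated cultures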; conditions: S. cerevisiae cln2 rad14 strain, hits give high values
In short: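 The screen exposed genetically defined yeast (cln2 rad14) to test compounds and scored growth inhibition relative to vehicle-treated controls.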

[9] = NCI Yeast Anticancer Drug Screen. Data for the bub3 strain (AID 167); conditions: S. cerevisiae bub3 mutant strain, hits give high values
In short: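 In this screen, a yeast mutant lacking normal mitotic checkpoint function is challenged with compound. Relative growth versus vehicle gives the inhibition value.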

[10] = NCI Yeast Anticancer Drug Screen. Data for the wt2 strain (AID 169);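 also: 0% = growth of vehicle-treated yeast cultures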; conditions: S. cerevisiae wt2 strain growth inhibition, hits give high values
In short: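 Steps: yeast strain treated with compound; growth recorded; inhibition calculated relative to cultures given vehicle alone.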

[11] = NCI Yeast Anticancer Drug Screen. Data for the mlh1 strain (AID 171);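 also: 0% = growth of vehicle-treated control cultures of the same strain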; conditions: S. cerevisiae mlh1 strain growth inhibition, hits give high values
In short: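 Yeast screen: mutant strain plus compound, growth scored against vehicle control wells.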

[12] = NCI Yeast Anticancer Drug Screen. Data for the sgs1 strain (AID 173);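 also: 0% = growth of vehicle-only control cultures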; conditions: S. cerevisiae sgs1 mutant, hits give high values
In short: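 Inhibition of yeast growth served as the measure. The mutant strain was treated with each compound, and growth was normalised to cultures receiving vehicle alone.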

[13] = NCI Yeast Anticancer Drug Screen. Data for the mlh1 rad18 strain (AID 175); conditions: S. cerevisiae mlh1 rad18 strain growth inhibition, hits give high values
In short: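 Compound-treated yeast growth, normalised to vehicle controls. Strain bears defined DNA repair mutations.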

[14] = NCI Yeast Anticancer Drug Screen. Data for the rad18 strain (AID 177); conditions: S. cerevisiae rad18 mutant growth inhibition, hits give high values
In short: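 Inhibition values reflect reduced yeast growth compared with vehicle-treated controls, using a strain engineered with a DNA damage repair defect.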

[15] = NCI Yeast Anticancer Drug Screen. Data for the rad14 strain (AID 159);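 also: 0% = growth of vehicle-treated control cultures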; conditions: S. cerevisiae rad14 strain growth inhibition, hits give high values
In short: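 DNA repair-defective yeast, compound-exposed; % growth inhibition derived by comparison with vehicle-treated controls.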

[16] = at 5.0 µM (retest, dose inferred, filed as 0.5)
[17] = at 50.0 µM (retest, dose inferred, filed as 5.0)

Measured: growth inhibition

Cc1ccc2nc(N/N=C/c3ccc(C)s3)cc(C)c2c1
active: [1]; at 33.0 µM 98% | [1]; at 100.0 µM 98% | [2]; at 33.0 µM 99% | [2]; at 100.0 µM 94% | [3]; at 100.0 µM 70% | [4]; at 33.0 µM 99% | [4]; [17] 98% | [4]; at 50.0 µM 89.7% | [4]; at 100.0 µM 93% | [5]; at 33.0 µM 99% | [5]; [17] 99% | [5]; at 50.0 µM 92.7% | [5]; at 100.0 µM 96% | [6]; at 50.0 µM 91.8% | [7]; at 33.0 µM 99% | [7]; at 100.0 µM 93% | [8]; at 50.0 µM 90.8% | [9]; at 33.0 µM 99% | [9]; at 50.0 µM 91.7% | [9]; at 100.0 µM 95% | [10]; at 33.0 µM 99% | [10]; at 100.0 µM 96% | [11]; at 33.0 µM 99% | [11]; at 100.0 µM 99% | [12]; at 33.0 µM 99% | [12]; at 100.0 µM 93% | [13]; [17] 98% | [13]; at 50.0 µM 91.2% | [14]; at 33.0 µM 99% | [14]; at 100.0 µM 93%
inactive: [1]; at 1.2 µM -26% | [1]; at 3.7 µM -40% | [1]; at 11.0 µM -47% | [2]; at 1.2 µM -27% | [2]; at 3.7 µM -18% | [2]; at 11.0 µM 1% | [3]; at 1.2 µM -15% | [3]; at 3.7 µM -5% | [3]; at 11.0 µM 2% | [3]; at 33.0 µM 44% | [4]; at 1.2 µM -2% | [4]; at 3.7 µM -22% | [4]; [16] 22% | [4]; at 11.0 µM -1% | [5]; at 1.2 µM -23% | [5]; at 3.7 µM -17% | [5]; [16] 12% | [5]; at 11.0 µM -19% | [6]; [16] 10% | [6]; [17] 9% | [7]; at 1.2 µM 5% | [7]; at 3.7 µM -5% | [7]; at 11.0 µM 7% | [8]; [16] 17% | [8]; [17] -18% | [9]; at 1.2 µM -6% | [9]; at 3.7 µM 5% | [9]; [16] 7% | [9]; at 11.0 µM 15% | [9]; [17] -10% | [10]; at 1.2 µM 9% | [10]; at 3.7 µM 6% | [10]; at 11.0 µM 30% | [11]; at 1.2 µM -18% | [11]; at 3.7 µM -28% | [11]; at 11.0 µM -10% | [12]; at 1.2 µM -12% | [12]; at 3.7 µM -19% | [12]; at 11.0 µM -1% | [13]; [16] 31% | [14]; at 1.2 µM -8% | [14]; at 3.7 µM -1% | [14]; at 11.0 µM 2%

O=c1[nH]cc(F)c(=O)[nH]1
active: [1]; at 33.0 µM 71% | [1]; at 100.0 µM 88% | [3]; at 11.0 µM 73% | [3]; at 33.0 µM 92% | [3]; at 100.0 µM 96% | [4]; at 33.0 µM 77% | [4]; [17] 89% | [4]; at 50.0 µM 93.2% | [4]; at 100.0 µM 91% | [5]; [17] 96% | [15]; at 100.0 µM 77% | [6]; [17] 95% | [8]; [17] 73% | [9]; [17] 81% | [10]; at 33.0 µM 86% | [10]; at 100.0 µM 95% | [11]; at 33.0 µM 72% | [11]; at 100.0 µM 93% | [12]; at 11.0 µM 79% | [12]; at 33.0 µM 92% | [12]; at 100.0 µM 96% | [13]; [17] 86% | [13]; at 50.0 µM 89.2% | [14]; at 100.0 µM 86%
inactive: [1]; at 1.2 µM 2% | [1]; at 3.7 µM 14% | [1]; at 11.0 µM 39% | [2]; at 1.2 µM -1% | [2]; at 3.7 µM -1% | [2]; at 11.0 µM 9% | [2]; at 33.0 µM 34% | [2]; at 100.0 µM 64% | [3]; at 1.2 µM 4% | [3]; at 3.7 µM 31% | [4]; at 1.2 µM 2% | [4]; at 3.7 µM 17% | [4]; [16] 26% | [4]; at 11.0 µM 43% | [5]; at 1.2 µM 11% | [5]; at 3.7 µM 12% | [5]; [16] 26% | [5]; at 11.0 µM 14% | [5]; at 33.0 µM 14% | [5]; at 50.0 µM 53.7% | [5]; at 100.0 µM 9% | [15]; at 1.2 µM 1% | [15]; at 3.7 µM 10% | [15]; at 11.0 µM 17% | [15]; at 33.0 µM 54% | [6]; [16] 53% | [6]; at 50.0 µM 49.6% | [7]; at 1.2 µM 21% | [7]; at 3.7 µM 23% | [7]; at 11.0 µM 21% | [7]; at 33.0 µM 19% | [7]; at 100.0 µM 18% | [8]; [16] 17% | [8]; at 50.0 µM 66.7% | [9]; at 1.2 µM 6% | [9]; at 3.7 µM 7% | [9]; [16] 2% | [9]; at 11.0 µM 5% | [9]; at 33.0 µM 19% | [9]; at 50.0 µM 44.6% | [9]; at 100.0 µM 3% | [10]; at 1.2 µM 1% | [10]; at 3.7 µM 17% | [10]; at 11.0 µM 58% | [11]; at 1.2 µM 4% | [11]; at 3.7 µM 8% | [11]; at 11.0 µM 23% | [12]; at 1.2 µM 10% | [12]; at 3.7 µM 44% | [13]; [16] 16% | [14]; at 1.2 µM 0% | [14]; at 3.7 µM 10% | [14]; at 11.0 µM 46% | [14]; at 33.0 µM 68%
